A short description of assay [1]: Nuclear factor erythroid 2-related factor 2/antioxidant responsive element (Nrf2/ARE) small molecule agonists: qHTS cell viability counter screen in human keratinocytes (AID 1919968; active = well fitted curve in the direction sought with a large enough effect in the repeat runs; an effect the other way counts as inactive or inconclusive; also: nearly all actives have a fitted effect of over 55% in size; also: potency is read from the fitted curve at half-maximal effect). The essentials: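 Cells of the KeratinoSens line were plated at 1,500 per well and left for 5 h before compound transfer from DMSO stocks. After a 23 h incubation (37 C, 5% CO2), CellTiter-Fluor was added. Signal was taken as fluorescence intensity 1 h later.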
A general note: qHTS replaces the single test concentration by a dilution series.

A short description of assay [2]: Nuclear factor erythroid 2-related factor 2/antioxidant responsive element (Nrf2/ARE) small molecule agonists: luciferase reporter gene qHTS assay in human keratinocytes (AID 1919969; also: nearly all actives have a fitted effect of over 35% in size; also: potency is read from the fitted curve at half-maximal effect). (In a reporter assay the amount or activity of a reporter protein is the signal.)
Assay [3] has as its target KiSS-1 receptor (Homo sapiens) (UniProt Q969F8). Nature of the assay: Human kisspeptin (KISS1R) small molecule agonists, calcium flux assay in KISS1R-HEK293 cells (AID 1920064; active = well fitted curve in the direction sought with a large enough effect in the repeat runs; an effect the other way counts as inactive or inconclusive). The essentials: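 Cell line: HEK293, stable human KISS1R. Dye loading 1 h at 37 C after 18 h culture. Read: kinetic fluorescence, 480/540 nm, 3 min at 1 s intervals.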
In general terms: Calcium assays in cells follow changes in intracellular calcium, usually with a dye or a luminescent sensor.

Assay [4] is described as follows: G protein-coupled receptor (GPCR) small molecule agonists, calcium flux assay: HEK293 wild type cell line counter screen (AID 1920065). Summed up: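 Tox21 10K compounds, 15 concentrations each in triplicate, pin-transferred in DMSO onto dye-loaded cells; kinetic read at 480/540 nm for 3 min, 1 s intervals.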
Assay [5] can be described thus: p53 small molecule agonists, cell-based qHTS assay with human liver microsomes (AID 1963577).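 Also: p53 response element beta-lactamase reporter cells with liver microsomes plus NADPH.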 The essentials: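 With metabolic activation: human liver microsomes (0.5 mg/mL final) plus NADPH (0.5 mg/mL final) added alongside compounds to p53RE-bla cells; 16 h 37 C exposure; beta-lactamase read by LiveBLAzer fluorescence.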
Assay [6] in a line: p53 small molecule agonists, cell-based qHTS assay with rat liver microsomes (AID 1963578). The essentials: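 Metabolic activation by rat liver microsomes and NADPH, each 0.5 mg/mL final, added right after compounds to p53RE-bla reporter cells (4,000/well, plated 5 h earlier). 16 h at 37 C, then LiveBLAzer substrate for 2 h at room temperature in the dark; fluorescence read-out.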

Assay [7] can be described thus: p53 small molecule agonists, cell-based qHTS assay with human liver microsomes: qHTS cell viability counter screen (AID 1963579). Also: nearly all actives have a fitted effect of over 45% in size. Also: potency is read from the fitted curve at half-maximal effect. Summed up:
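Metabolic activation used human liver microsomes and NADPH, both 0.5 mg/mL final, over 16 hours at 37 C on p53RE-bla cells (4,000/well). Cytotoxicity measured by CellTiter-Glo luminescence, 30 min at room temperature.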

Assay [8] is described as follows: p53 small molecule agonists, cell-based qHTS assay with rat liver microsomes: qHTS cell viability counter screen (AID 1963580). Also: nearly all actives have a fitted effect of over 45% in size. Also: potency is read from the fitted curve at half-maximal effect. Summed up: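 After the beta-lactamase ratio was read, CellTiter-Glo was added to the same wells and luminescence measured at 30 min; cells had been treated 16 h at 37 C with compounds, rat liver microsomes and NADPH (0.5 mg/mL final each).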

The nature of assay [9]: p53 small molecule agonists, cell-based qHTS assay: qHTS cell viability counter screen (AID 1963581). Also: nearly all actives have a fitted effect of over 45% in size. Summed up: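 ATP content measured by luminescence in HCT-116 p53RE-bla cells treated 16 h at 37 C, same wells as the reporter screen.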
Assay [10] in a line: p53 small molecule agonists, cell-based qHTS assay (AID 1963582; active = well fitted activation curve with a large enough effect in the signal ratio in the repeat runs, not every such curve was filed as active; the % refers to the signal ratio). The essentials:
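16 h compound exposure (37 C) of p53 response element–bla cells, preceded by 5 h recovery at 37 C/5% CO2; read-out via LiveBLAzer B/G FRET substrate, 2 h RT, fluorescence intensity.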

For assay [11], the target named is 5-hydroxytryptamine receptor 2A (Homo sapiens) (UniProt P28223). The assay is described as follows: 5-hydroxytryptamine receptor 2A (HTR2A) small molecule antagonists, cell-based qHTS assay (AID 1963586). Also: nearly all actives have a fitted effect of over 45% in size. Also: potency is read from the fitted curve at half-maximal effect. The essentials: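 CHO cells stably expressing human HTR2A were plated for 18 h at 37 C, then loaded with calcium dye for 1 h. Compounds were preincubated 5 min at room temperature before DOI (4 nM solution) was added. Kinetic fluorescence was read for 3 min.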

Assay [12] shares this target. Nature of the assay: 5-hydroxytryptamine receptor 2A (HTR2A) small molecule agonists, cell-based qHTS assay (AID 1963587). Also: nearly all actives have a fitted effect of over 30% in size. Also: potency is read from the fitted curve at half-maximal effect. The essentials:
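CHO cells stably expressing human HTR2A, plated 18 h, loaded with calcium dye 1 h at 37 C. Agonist mode: compounds added and intracellular calcium fluorescence recorded kinetically for 2 min at 1 sec intervals.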

Assay [13] addresses Muscarinic acetylcholine receptor M1 (Homo sapiens) (UniProt P11229). Nature of the assay: Cholinergic receptor muscarinic 1 (CHRM1) small molecule antagonists, cell-based qHTS assay (AID 1963588). Also: nearly all actives have a fitted effect of over 40% in size. The essentials:
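Compounds were tested at 15 concentrations in three independent runs. Dye-loaded CHRM1-CHO cells were exposed 5 min at room temperature before stimulation by acetylcholine added at 50nM. Intracellular calcium was read kinetically on FDSS for 3 min.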

Assay [14] is described as follows: cAMP Responsive Elements (CRE) small molecule agonists, cell-based qHTS assay (AID 1963590). Summed up: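 HEK 293T cells stably bearing CRE-bla were plated at 2,000 cells per well and rested 18 h. Compounds, positive controls or DMSO were added for 3 h at 37 C. LiveBLAzer B/G substrate was then loaded for 2 h at room temperature.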
Assay [15] can be described thus: cAMP Responsive Elements (CRE) small molecule antagonists, cell-based qHTS assay (AID 1963591; active = well fitted inhibition curve with a large enough effect in the signal ratio in the repeat runs, not every such curve was filed as active; the % refers to the signal ratio). The essentials:
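First, CRE-bla HEK293T cells settled 18 h at 37 C. Next, compound and 0.25 uM final NKH477 were applied for 3 h. Last, LiveBLAzer B/G substrate was loaded for 2 h at room temperature.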

Assay [16] deals with Beta-2 adrenergic receptor (Homo sapiens) (UniProt P07550). Nature of the assay: Adrenergic beta2 receptor (ADRB2) small molecule antagonists, cell-based qHTS assay (AID 1963592). Also: nearly all actives have a fitted effect of over 50% in size. Also: potency is read from the fitted curve at half-maximal effect. Summed up: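 Assay format: CHO-ADRB2 cells, 18-20hr seeding at 37C/5% CO2, then compound plus 1nM isoproterenol agonist mix for 0.5hr RT. Homogeneous time-resolved fluorescence cAMP detection after 1hr, expressed as 665/615 nm ratio.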

The target in assay [17] is D(2) dopamine receptor (Homo sapiens) (UniProt P14416). The assay is described as follows: Dopamine D2 receptor (DRD2) small molecule agonists, cell-based qHTS assay (AID 1963594). Also: nearly all actives have a fitted effect of over 35% in size. The essentials: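 HEK293 cells stably expressing human DRD2, pre-treated with PDE inhibitor Ro20-1724 (0.1 mM final) and compound 10 min at room temperature, then stimulated with NKH477 (200nM […]) for 30 min. cAMP read by HTRF (665/620 nm).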

Assay [18] shares this target. Nature of the assay: Dopamine D2 receptor (DRD2) small molecule antagonists, cell-based qHTS assay (AID 1963595; active = well fitted inhibition curve with a large enough effect in the signal ratio in the repeat runs, with a control signal flat; the % refers to the signal ratio). Summed up:
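HEK293 cells stably expressing DRD2, preincubated with 0.1 mM Ro20-1724 and compounds 10 min, were stimulated with 200 nM NKH477 plus 12 nM quinpirole for 30 min at room temperature; cAMP measured by HTRF (665/620 nm).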

Assay [19] addresses Muscarinic acetylcholine receptor M1 (Homo sapiens) (UniProt P11229). The assay is described as follows: Cholinergic receptor muscarinic 1 (CHRM1) small molecule agonists, cell-based qHTS assay (AID 1963589). Also: nearly all actives have a fitted effect of over 35% in size. The essentials:
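Homogeneous fluorescence calcium flux, agonist mode. Human M1-expressing CHO cells; compound dosed at 15 concentrations, three independent runs; signal sampled every 1 sec.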

Assay [20] concerns the target Gonadotropin-releasing hormone receptor (Homo sapiens) (UniProt P30968). The assay is described as follows: Human gonadotropin-releasing hormone receptor (GnRHR) small molecule agonists, calcium flux assay in GnRHR-HEK293 cells (AID 1920063). Also: nearly all actives have a fitted effect of over 35% in size. The essentials: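 Compounds dissolved in DMSO are pin-transferred onto dye-loaded GnRHR-HEK293 cells, which were seeded 18 h before at 37 C/5% CO2. Calcium signal is read as fluorescence intensity at 1 s intervals for 3 min.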

Values joined by “and” are separate entries in the source; they are usually repeats but may differ in a detail not shown here. Equal entries are not always repeated. Records with an inconclusive call do not appear. A structure can be active in one record and inactive in another. Active and inactive are the calls of the source. Unless noted, calls follow the shape of the full dose curve.

Seven compounds from PubChem BioAssay (Tox21) can be followed below.

Sequence of D(2) dopamine receptor (Homo sapiens) (P14416 whole entry, looked up): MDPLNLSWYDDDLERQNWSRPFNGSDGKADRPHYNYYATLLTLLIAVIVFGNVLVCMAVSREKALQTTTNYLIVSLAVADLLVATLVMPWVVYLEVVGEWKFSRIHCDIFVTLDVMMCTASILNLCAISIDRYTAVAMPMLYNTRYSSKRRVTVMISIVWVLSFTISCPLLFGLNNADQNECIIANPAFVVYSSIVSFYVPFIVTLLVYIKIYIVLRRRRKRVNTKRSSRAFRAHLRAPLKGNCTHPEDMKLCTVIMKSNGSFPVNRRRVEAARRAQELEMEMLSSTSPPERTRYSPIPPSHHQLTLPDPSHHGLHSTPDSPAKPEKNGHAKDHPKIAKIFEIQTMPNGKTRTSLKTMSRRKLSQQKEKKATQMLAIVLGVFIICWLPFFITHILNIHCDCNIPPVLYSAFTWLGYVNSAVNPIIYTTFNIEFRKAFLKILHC
Sequence of 5-hydroxytryptamine receptor 2A (Homo sapiens) (P28223 whole entry, looked up): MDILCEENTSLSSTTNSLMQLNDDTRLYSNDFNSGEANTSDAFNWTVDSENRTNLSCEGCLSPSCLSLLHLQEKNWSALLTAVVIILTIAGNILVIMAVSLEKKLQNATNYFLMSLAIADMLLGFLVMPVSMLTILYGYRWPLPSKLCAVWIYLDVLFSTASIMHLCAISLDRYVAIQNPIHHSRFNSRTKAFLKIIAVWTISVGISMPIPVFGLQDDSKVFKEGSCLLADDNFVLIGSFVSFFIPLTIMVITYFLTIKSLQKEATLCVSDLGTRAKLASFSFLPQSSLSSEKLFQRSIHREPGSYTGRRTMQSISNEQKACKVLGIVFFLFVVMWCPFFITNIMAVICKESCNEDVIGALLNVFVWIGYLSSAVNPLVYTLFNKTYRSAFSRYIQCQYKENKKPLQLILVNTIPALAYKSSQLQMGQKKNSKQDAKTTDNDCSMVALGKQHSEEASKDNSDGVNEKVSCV
Sequence of Gonadotropin-releasing hormone receptor (Homo sapiens) (P30968 whole entry, looked up): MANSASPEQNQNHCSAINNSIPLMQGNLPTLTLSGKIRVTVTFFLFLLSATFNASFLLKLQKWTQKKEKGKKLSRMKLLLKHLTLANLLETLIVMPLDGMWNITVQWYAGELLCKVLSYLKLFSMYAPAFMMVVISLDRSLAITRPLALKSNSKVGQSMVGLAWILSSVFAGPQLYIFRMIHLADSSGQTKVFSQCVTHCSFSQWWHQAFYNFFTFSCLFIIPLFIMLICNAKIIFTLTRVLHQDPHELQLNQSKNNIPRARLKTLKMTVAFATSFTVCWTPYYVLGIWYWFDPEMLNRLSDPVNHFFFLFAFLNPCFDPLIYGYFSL
Sequence of KiSS-1 receptor (Homo sapiens) (Q969F8 whole entry, looked up): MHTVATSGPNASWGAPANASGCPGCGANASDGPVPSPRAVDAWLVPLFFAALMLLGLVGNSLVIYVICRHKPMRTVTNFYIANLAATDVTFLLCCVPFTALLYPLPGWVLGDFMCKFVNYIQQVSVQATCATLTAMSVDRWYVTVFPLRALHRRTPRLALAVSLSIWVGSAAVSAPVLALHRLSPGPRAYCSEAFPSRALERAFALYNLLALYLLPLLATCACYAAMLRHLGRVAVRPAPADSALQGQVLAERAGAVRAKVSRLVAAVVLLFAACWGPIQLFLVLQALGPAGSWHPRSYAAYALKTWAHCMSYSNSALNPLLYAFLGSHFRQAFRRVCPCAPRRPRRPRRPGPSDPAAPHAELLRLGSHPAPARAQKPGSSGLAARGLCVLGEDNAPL
Sequence of Muscarinic acetylcholine receptor M1 (Homo sapiens) (P11229 whole entry, looked up): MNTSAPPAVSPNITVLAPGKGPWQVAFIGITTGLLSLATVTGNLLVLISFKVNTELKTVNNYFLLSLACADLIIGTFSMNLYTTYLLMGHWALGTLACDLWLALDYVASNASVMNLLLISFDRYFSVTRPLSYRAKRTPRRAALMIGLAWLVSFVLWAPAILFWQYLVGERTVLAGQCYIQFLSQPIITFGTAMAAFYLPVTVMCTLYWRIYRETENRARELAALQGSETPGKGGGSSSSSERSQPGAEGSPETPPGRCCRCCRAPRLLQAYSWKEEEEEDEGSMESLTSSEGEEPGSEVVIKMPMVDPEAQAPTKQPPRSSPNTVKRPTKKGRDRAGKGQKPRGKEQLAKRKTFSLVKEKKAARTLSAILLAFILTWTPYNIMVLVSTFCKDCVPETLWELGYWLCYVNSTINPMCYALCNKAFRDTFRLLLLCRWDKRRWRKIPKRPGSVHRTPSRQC
Sequence of Beta-2 adrenergic receptor (Homo sapiens) (P07550 whole entry, looked up): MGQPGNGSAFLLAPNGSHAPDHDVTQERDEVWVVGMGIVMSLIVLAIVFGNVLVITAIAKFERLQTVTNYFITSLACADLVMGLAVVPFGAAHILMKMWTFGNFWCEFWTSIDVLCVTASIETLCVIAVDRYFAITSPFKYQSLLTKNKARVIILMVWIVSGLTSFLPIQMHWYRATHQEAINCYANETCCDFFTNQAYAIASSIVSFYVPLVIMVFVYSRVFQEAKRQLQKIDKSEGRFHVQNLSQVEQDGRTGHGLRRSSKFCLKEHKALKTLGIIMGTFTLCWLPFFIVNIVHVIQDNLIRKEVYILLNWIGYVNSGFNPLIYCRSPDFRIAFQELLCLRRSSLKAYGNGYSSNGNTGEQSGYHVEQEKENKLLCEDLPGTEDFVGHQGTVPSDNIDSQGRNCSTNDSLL

On to `Oc1ccc(Cl)cc1Cc1ccccc1`, for which the Potency in [1] is 43.3 µM (active) and 31 µM (active); in [2] it was 22 µM (active) and inactive; in assay [7] it was “inactive and 41.3 µM (active)”; in assay [8], 45.7 µM (active) and inactive; in [12] it was 44.2 µM (active) and inactive; in assay [16] it was 61.9 µM (active) and inactive. In addition, the Potency result in assay [3], in [4], in assay [5], in assay [6], in assay [9] and in [10] was “inactive” each time. The Potency entry in [11], in [13], in [14], in assay [15], in [17] and in assay [18] was “inactive” throughout.
For `CCCCOC(=O)c1ccccc1C(=O)OCc1ccccc1`, the Potency entry in assay [1], in [3], in assay [4], in assay [5], in assay [6] and in assay [8] was “inactive” each time. Further, the Potency entry in assay [9], in assay [10], in assay [12], in [13], in assay [19] and in assay [14] was “inactive” each time. Also, the Potency entry in [16], in assay [17] and in assay [18] was “inactive” throughout. Also, the Potency entry is “inactive and 68.6 µM (active)” in [2]; “inactive and 646 nM (active)” in assay [7]; “inactive and 5.9 nM (active)” in assay [11].
As for `Clc1cccc(Cl)c1`, the Potency entry in assay [1], in assay [2], in assay [20], in assay [4], in [7] and in assay [8] was “inactive” each time. Further, the Potency result in assay [9], in assay [11], in assay [12], in assay [13], in [15] and in assay [16] was “inactive” each time. For the same compound, the Potency entry in assay [17] and in assay [18] was “inactive” in each case.
`OCCSCSCCO`: the Potency entry in assay [1], in [2], in assay [20], in assay [5], in assay [6] and in assay [7] was “inactive” each time. Besides, the Potency entry in assay [8], in assay [10], in assay [12], in assay [13], in assay [19] and in [14] was “inactive” in each case. The Potency result in [15], in assay [16] and in assay [17] was “inactive” in each case.
With `CCC(C)c1ccc(O)cc1` (configuration not stated), the Potency result in assay [1], in [2], in [3], in assay [4], in assay [5] and in assay [6] was “inactive” in each case. The Potency entry in [7], in assay [8], in assay [10], in [11], in assay [12] and in assay [13] was “inactive” throughout. For the same compound, the Potency result in assay [19], in [16], in [17] and in assay [18] was “inactive” throughout.
For the compound `O=Cc1ccco1`, the Potency entry in assay [1], in assay [2], in assay [3], in assay [4], in assay [5] and in assay [6] was “inactive” throughout. For the same compound, the Potency entry in assay [7], in [8], in assay [9], in assay [11], in assay [12] and in assay [13] was “inactive” throughout. Also, the Potency entry in assay [19], in [14], in assay [15], in assay [16], in [17] and in assay [18] was “inactive” throughout.
In the case of `CCCC1CCCCN1` (configuration not stated), the Potency entry in assay [1], in assay [2], in [3], in assay [4], in [5] and in assay [6] was “inactive” in each case. The Potency entry in assay [7], in assay [8], in assay [9], in assay [10], in assay [12] and in assay [13] was “inactive” throughout. In addition, the Potency entry in [19], in assay [14], in assay [15], in assay [16], in assay [17] and in assay [18] was “inactive” throughout.
